Measurements: PubChem BioAssay (EPA / NIEHS)
“And” between values parts separate entries of the source, which are not always exact repeats. Equal values may be shown once. Inconclusive results are not listed. More than one record can exist for a structure, and the calls need not agree. The source made the active and inactive calls. The calls were made as follows, unless noted: active = hit-call score of the fitted dose curve at least 0.9, where 1 is the maximum; inactive = score below 0.9.

Legend:
[1] = BSK_4H_Eotaxin3: BioMAP Diversity Plus: 4H Assay for Eotaxin 3 Biomarker Activity (AID 2283000); conditions: primary human endothelial cells (HUVEC); actives raise or lower the signal;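 as to outcome: CCL26 protein level quantified by ELISA in parallel with SRB cytotoxicity check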
In short: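 Readout is Eotaxin-3 (CCL26) level by ELISA in primary human umbilical vein endothelial cells harvested 24 h after chemical exposure; activity fitted in both directions against DMSO control.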

[2] = read-out: Intercellular Adhesion Molecule 1 (ICAM1), ICAM1 (gene 3383); assay: BSK_3C_ICAM1: BioMAP Diversity Plus: 3C Assay for Intercellular Adhesion Molecule 1 (ICAM1) Biomarker Activity (AID 2283003); conditions: primary human endothelial cells (HUVEC); actives raise or lower the signal
In short: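 Using DMSO as baseline, bidirectional curve fitting was applied to ICAM-1 ELISA signals from HUVEC in the 3C system, measured 24 h after compound addition.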

[3] = target: human Retinoic Acid Receptor beta (RARb), RARB (gene 5915) (UniProt P10826); assay: ATG_RARb_TRANS: Attagene TRANS-FACTORIAL HepG2 Assay for human Retinoic Acid Receptor beta (AID 2283004; active = hit-call score of the fitted dose curve at least 0.9, where 1 is the maximum)
In short: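 Readout is reporter mRNA induction: RNA reverse-transcribed, PCR-amplified, FAM-labelled, HpaI-cut and resolved by capillary electrophoresis. Transiently transfected HepG2 cells carrying exogenous NR–Gal4 chimeras were dosed for 24 h; activity fitted upward relative to DMSO.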

[4] = BSK_3C_Proliferation: Cell Proliferation Assessment in the BioMAP Diversity Plus: 3C Assay (AID 2283006); conditions: primary human endothelial cells (HUVEC);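 as to AC50: potency may reflect either rise or fall in cell number versus DMSO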
In short: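 Measured here: sulforhodamine B (0.1%) staining of TCA-fixed sub-confluent umbilical vein endothelial cultures 48 h post-dosing, absorbance 560 nm. DMSO served as negative control and baseline; both signal gain and loss were modelled.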

[5] = target: Peroxisome proliferator-activated receptor gamma (Homo sapiens) (UniProt P37231); assay: ATG_PPARg_TRANS: Attagene TRANS-FACTORIAL HepG2 Assay for human Peroxisome Proliferator-activated Receptor-gamma (PPARg) (AID 2283007; active = hit-call score of the fitted dose curve at least 0.9, where 1 is the maximum)
In short: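 A TRANS-format multiplexed reporter assay measures activity of an exogenous chimeric NR-Gal4 protein in HepG2 cells. After 24 h of chemical exposure, reporter transcripts are amplified, fluorescently labelled and sized by capillary electrophoresis, with gain of signal scored against DMSO.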

[6] = target: Nuclear receptor subfamily 1 group I member 2 (Homo sapiens) (UniProt O75469); assay: ATG_PXR_TRANS: Attagene TRANS-FACTORIAL HepG2 Assay for human Pregnane X Receptor (PXR) (AID 2283008; active = hit-call score of the fitted dose curve at least 0.9, where 1 is the maximum)
In short: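 Transient HepG2 transfectants carrying multiplexed reporter transcription units; PXR activity read through a Gal4 chimera. 24 h exposure. RT-PCR/CE fluorescence; upward curve fit referenced to DMSO.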

[7] = target: human Retinoic Acid Receptor gamma (RARg), RARG (gene 5916) (UniProt P13631); assay: ATG_RARg_TRANS: Attagene TRANS-FACTORIAL HepG2 Assay for human Retinoic Acid Receptor gamma (RARg) (AID 2283009; active = hit-call score of the fitted dose curve at least 0.9, where 1 is the maximum)
In short: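 Gain-of-signal relative to DMSO is reported from fluorescent capillary electrophoresis of RT-PCR reporter products. These came from HepG2 cells expressing transfected RARg-GAL4 chimeras with UAS reporters, harvested 24 h after dosing.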

[8] = target: Retinoic acid receptor RXR-alpha (Homo sapiens) (UniProt P19793); assay: ATG_RXRa_TRANS: Attagene TRANS-FACTORIAL HepG2 Assay for human Retinoid X Receptor alpha (RXRa) (AID 2283012; active = hit-call score of the fitted dose curve at least 0.9, where 1 is the maximum)
In short: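 Chimeric NR-GAL4 trans-activation in HepG2, 24 h treatment; reporter transcripts quantified by fluorescence on capillary electrophoresis, analysed for upward change from DMSO.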

[9] = target: human Thyroid Receptor alpha (THRa1), THRA (gene 7067) (UniProt P10827); assay: ATG_THRa1_TRANS: Attagene TRANS-FACTORIAL HepG2 Assay for human Thyroid Receptor alpha (THRa1) (AID 2283014; active = hit-call score of the fitted dose curve at least 0.9, where 1 is the maximum)
In short: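 Transient HepG2 transfection, NR-Gal4 chimera driving GAL4-UAS reporters; 24 h compound exposure; total RNA, oligo(dT) RT, PCR, fluorescent primer extension, capillary electrophoresis. Upward direction vs DMSO control.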

[10] = read-out: E-selectin (Homo sapiens) (UniProt P16581); assay: BSK_3C_Eselectin: BioMAP Diversity Plus: 3C Assay for Eselectin Biomarker Activity (AID 2283015); conditions: primary human endothelial cells (HUVEC); actives raise or lower the signal;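 also: cell surface E-selectin protein quantified by ELISA 24 h after dosing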
In short: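 HUVEC, 3C stimulation; compound exposure 24 h; E-selectin by ELISA; gain- or loss-of-signal fitted bidirectionally vs DMSO baseline.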

[11] = read-out: Interleukin-1 alpha (IL1a), IL1A (gene 3552); assay: BSK_BE3C_IL1a: BioMAP Diversity Plus: BE3C Assay for Interleukin-1 alpha (IL1a) Biomarker Activity (AID 2283016); conditions: primary human bronchial epithelial cells; actives raise or lower the signal
In short: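 Measured in human lung primary bronchial epithelial cells: IL-1a by ELISA at 24 h after dosing, with bidirectional fitting against DMSO.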

[12] = read-out: Monocyte Chemoattractant Protein-1 (MCP1), CCL2 (gene 6347); assay: BSK_3C_MCP1: BioMAP Diversity Plus: 3C Assay for Monocyte Chemoattractant Protein-1 (MCP1) Biomarker Activity (AID 2283017); conditions: primary human endothelial cells (HUVEC); actives raise or lower the signal
In short: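 HUVEC, 3C system; 24 h chemical exposure; MCP-1 by ELISA; bidirectional curve fit vs DMSO baseline.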

[13] = read-out: Monocyte Chemoattractant Protein-1 (MCP1), CCL2 (gene 6347); assay: BSK_4H_MCP1: BioMAP Diversity Plus: 4H Assay for Monocyte Chemoattractant Protein-1 (MCP1) Biomarker Activity (AID 2283018); conditions: primary human endothelial cells (HUVEC); actives raise or lower the signal
In short: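 Primary human umbilical vein endothelium is exposed to chemical for 24 h before MCP-1 is assayed by ELISA. Concentration-response fitted bidirectionally relative to DMSO.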

[14] = read-out: Human Leukocyte Antigen - DR isotype (HLADR), HLA-DRA (gene 3122); assay: BSK_3C_HLADR: BioMAP Diversity Plus: 3C Assay for Human Leukocyte Antigen - DR isotype (HLADR) Biomarker Activity (AID 2283019); conditions: primary human endothelial cells (HUVEC); actives raise or lower the signal;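 as to outcome: ELISA of cell-surface HLA-DR on HUVEC 24 h after dosing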
In short: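 HUVEC, 3C stimulation, 24 h post-dose; HLA-DR by ELISA; bidirectional curve fit vs DMSO baseline; gain or loss of signal scored.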

[15] = read-out: Interleukin-8 (IL8), CXCL8 (gene 3576); assay: BSK_3C_IL8: BioMAP Diversity Plus: 3C Assay for Interleukin-8 (IL8) Biomarker Activity (AID 2283020); conditions: primary human endothelial cells (HUVEC); actives raise or lower the signal
In short: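 Using DMSO-treated wells as the baseline, bidirectional curve fitting was applied to ELISA-measured IL-8 from human umbilical vein endothelial cultures sampled 24 h after compound addition.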

[16] = target: human Retinoid X Receptor beta (RXRb), RXRB (gene 6257) (UniProt P28702); assay: ATG_RXRb_TRANS: Attagene TRANS-FACTORIAL HepG2 Assay for human Retinoid X Receptor beta (RXRb) (AID 2283013; active = hit-call score of the fitted dose curve at least 0.9, where 1 is the maximum)
In short: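 After a 24 h incubation with test chemical, transfected HepG2 cells carrying NR-Gal4 fusions and GAL4-UAS reporter transcription units yield RNA whose reporter cDNA is FAM-labelled, HpaI-cut and sized by capillary electrophoresis; increases over DMSO are scored.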

[17] = target: human Peroxisome Proliferator-activated Receptor delta (PPARd), PPARD (gene 5467) (UniProt Q03181); assay: ATG_PPARd_TRANS: Attagene TRANS-FACTORIAL HepG2 Assay for human Peroxisome Proliferator-activated Receptor delta (PPARd) (AID 2283002; active = hit-call score of the fitted dose curve at least 0.9, where 1 is the maximum)
In short: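 Transient HepG2 transfection (multiple GAL4-UAS RTUs, chimeric receptor-Gal4); 24 h dosing; total RNA → oligo(dT) RT → PCR → 6-FAM primer extension → HpaI cut → CE. Positive direction vs DMSO.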

[18] = target: human RAR-related Orphan Receptor beta (RORb), RORB (gene 6096) (UniProt Q92753); assay: ATG_RORb_TRANS: Attagene TRANS-FACTORIAL HepG2 Assay for human RAR-related Orphan Receptor beta (RORb) (AID 2283010; active = hit-call score of the fitted dose curve at least 0.9, where 1 is the maximum)
In short: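 Multiplexed transcription-factor reporter assay: HepG2 cells transiently carrying NR-Gal4/GAL4-UAS constructs, 24 h treatment, mRNA quantified by RT-PCR plus capillary electrophoresis fluorescence; activity scored as induction over DMSO.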

[19] = target: human RAR-related Orphan Receptor gamma (RORg), RORC (gene 6097) (UniProt P51449); assay: ATG_RORg_TRANS: Attagene TRANS-FACTORIAL HepG2 Assay for human RAR-related Orphan Receptor gamma (RORg) (AID 2283011; active = hit-call score of the fitted dose curve at least 0.9, where 1 is the maximum)
In short: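 Transient MRTU transfection of HepG2 (TRANS format, exogenous NR-Gal4 chimera). 24 h dosing. Total RNA → oligo(dT) RT → PCR → 6-FAM labelling → HpaI cut → CE. Gain vs DMSO.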

Chain of human Retinoic Acid Receptor beta (RARb), RARB (gene 5915) (P10826 whole entry, looked up, the tested form may be a part): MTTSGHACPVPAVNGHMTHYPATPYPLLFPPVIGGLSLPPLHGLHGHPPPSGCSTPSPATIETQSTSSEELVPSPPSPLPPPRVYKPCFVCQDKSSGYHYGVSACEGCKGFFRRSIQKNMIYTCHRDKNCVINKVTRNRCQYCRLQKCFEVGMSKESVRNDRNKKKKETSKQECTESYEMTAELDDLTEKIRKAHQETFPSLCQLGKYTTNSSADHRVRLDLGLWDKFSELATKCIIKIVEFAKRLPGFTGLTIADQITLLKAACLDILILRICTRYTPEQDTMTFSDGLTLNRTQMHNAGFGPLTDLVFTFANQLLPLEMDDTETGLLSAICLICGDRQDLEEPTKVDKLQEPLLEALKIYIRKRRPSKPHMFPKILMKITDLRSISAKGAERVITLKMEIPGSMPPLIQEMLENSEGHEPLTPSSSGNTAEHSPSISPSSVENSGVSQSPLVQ
Chain of human Retinoid X Receptor beta (RXRb), RXRB (gene 6257) (P28702 whole entry, looked up, the tested form may be a part): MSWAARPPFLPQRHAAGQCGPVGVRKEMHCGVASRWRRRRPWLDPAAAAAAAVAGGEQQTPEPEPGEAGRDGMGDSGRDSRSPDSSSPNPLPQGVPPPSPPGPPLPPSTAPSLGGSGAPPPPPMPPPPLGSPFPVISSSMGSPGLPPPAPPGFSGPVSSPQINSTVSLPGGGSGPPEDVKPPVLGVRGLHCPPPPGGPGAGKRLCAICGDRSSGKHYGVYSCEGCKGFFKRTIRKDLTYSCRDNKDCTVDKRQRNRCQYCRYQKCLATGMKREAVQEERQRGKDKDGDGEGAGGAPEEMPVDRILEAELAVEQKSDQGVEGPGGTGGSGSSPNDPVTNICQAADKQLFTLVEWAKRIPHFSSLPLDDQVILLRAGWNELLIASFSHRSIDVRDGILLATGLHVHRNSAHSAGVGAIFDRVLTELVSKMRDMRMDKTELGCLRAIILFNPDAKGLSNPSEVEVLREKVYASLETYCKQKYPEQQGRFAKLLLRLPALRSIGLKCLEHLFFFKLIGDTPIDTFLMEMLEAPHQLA
Chain of E-selectin (Homo sapiens) (P16581 whole entry, looked up): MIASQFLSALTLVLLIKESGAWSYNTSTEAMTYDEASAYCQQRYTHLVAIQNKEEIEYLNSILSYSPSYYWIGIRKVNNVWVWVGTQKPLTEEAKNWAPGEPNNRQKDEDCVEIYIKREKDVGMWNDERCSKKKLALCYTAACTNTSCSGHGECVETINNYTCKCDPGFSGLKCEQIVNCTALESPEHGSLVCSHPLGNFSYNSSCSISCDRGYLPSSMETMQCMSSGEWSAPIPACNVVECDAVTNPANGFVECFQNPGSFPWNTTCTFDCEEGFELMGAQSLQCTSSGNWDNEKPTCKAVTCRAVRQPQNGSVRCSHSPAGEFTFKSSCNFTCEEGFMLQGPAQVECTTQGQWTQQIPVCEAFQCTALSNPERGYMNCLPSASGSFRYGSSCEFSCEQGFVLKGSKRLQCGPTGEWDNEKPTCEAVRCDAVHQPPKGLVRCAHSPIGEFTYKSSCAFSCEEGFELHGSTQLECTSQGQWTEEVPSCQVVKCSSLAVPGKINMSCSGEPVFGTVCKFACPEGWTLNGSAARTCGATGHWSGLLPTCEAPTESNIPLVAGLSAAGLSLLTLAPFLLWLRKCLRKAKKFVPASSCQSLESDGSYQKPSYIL
Chain of human Retinoic Acid Receptor gamma (RARg), RARG (gene 5916) (P13631 whole entry, looked up, the tested form may be a part): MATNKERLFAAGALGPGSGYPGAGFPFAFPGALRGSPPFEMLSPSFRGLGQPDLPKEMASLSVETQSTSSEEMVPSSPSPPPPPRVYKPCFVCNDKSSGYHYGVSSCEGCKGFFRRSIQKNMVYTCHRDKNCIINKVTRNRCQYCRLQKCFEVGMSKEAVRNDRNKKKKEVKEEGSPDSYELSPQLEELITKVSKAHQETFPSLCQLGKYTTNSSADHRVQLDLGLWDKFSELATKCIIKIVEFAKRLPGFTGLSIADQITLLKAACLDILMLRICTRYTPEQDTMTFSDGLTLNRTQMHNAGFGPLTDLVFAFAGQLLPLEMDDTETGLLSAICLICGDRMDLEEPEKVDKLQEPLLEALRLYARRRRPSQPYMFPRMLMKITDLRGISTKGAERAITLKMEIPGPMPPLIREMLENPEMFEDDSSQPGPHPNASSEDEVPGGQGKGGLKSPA
Chain of human RAR-related Orphan Receptor gamma (RORg), RORC (gene 6097) (P51449 whole entry, looked up, the tested form may be a part): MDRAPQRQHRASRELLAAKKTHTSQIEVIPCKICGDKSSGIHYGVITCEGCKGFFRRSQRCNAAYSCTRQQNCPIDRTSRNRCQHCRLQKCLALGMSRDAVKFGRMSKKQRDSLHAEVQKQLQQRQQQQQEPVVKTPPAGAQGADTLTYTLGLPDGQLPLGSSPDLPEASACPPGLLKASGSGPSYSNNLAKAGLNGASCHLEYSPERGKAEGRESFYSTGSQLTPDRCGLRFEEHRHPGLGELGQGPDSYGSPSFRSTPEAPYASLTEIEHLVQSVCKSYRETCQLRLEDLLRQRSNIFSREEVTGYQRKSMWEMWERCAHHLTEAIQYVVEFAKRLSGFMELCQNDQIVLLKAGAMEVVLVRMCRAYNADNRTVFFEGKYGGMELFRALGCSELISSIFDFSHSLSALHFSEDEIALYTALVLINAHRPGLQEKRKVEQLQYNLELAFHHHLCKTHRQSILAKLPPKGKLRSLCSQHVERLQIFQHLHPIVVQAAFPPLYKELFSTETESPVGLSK
Chain of Nuclear receptor subfamily 1 group I member 2 (Homo sapiens) (O75469 whole entry, looked up, the tested form may be a part): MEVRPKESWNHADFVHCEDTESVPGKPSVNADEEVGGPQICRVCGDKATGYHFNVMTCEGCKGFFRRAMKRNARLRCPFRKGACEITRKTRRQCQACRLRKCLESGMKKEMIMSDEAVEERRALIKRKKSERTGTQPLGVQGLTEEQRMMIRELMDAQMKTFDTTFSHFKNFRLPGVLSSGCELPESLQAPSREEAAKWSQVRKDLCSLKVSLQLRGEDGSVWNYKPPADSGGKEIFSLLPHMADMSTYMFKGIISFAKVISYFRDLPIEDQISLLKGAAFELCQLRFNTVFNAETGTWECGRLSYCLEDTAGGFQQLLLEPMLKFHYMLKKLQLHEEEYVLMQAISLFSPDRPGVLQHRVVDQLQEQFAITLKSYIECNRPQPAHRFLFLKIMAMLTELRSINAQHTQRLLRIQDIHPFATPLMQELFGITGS
Chain of human RAR-related Orphan Receptor beta (RORb), RORB (gene 6096) (Q92753 whole entry, looked up, the tested form may be a part): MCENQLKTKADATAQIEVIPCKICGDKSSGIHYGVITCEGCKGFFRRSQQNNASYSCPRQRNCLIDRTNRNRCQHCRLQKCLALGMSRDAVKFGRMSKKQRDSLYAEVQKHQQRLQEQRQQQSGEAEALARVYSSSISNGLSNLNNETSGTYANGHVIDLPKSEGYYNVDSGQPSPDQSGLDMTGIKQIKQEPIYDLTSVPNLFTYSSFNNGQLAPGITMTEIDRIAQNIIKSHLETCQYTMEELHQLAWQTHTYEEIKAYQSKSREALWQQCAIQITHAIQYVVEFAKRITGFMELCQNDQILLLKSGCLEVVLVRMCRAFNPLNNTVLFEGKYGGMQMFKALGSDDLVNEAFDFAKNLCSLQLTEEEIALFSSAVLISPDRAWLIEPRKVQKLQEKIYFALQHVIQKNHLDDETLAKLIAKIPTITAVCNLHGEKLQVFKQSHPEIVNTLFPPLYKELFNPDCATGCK
Chain of human Thyroid Receptor alpha (THRa1), THRA (gene 7067) (P10827 whole entry, looked up, the tested form may be a part): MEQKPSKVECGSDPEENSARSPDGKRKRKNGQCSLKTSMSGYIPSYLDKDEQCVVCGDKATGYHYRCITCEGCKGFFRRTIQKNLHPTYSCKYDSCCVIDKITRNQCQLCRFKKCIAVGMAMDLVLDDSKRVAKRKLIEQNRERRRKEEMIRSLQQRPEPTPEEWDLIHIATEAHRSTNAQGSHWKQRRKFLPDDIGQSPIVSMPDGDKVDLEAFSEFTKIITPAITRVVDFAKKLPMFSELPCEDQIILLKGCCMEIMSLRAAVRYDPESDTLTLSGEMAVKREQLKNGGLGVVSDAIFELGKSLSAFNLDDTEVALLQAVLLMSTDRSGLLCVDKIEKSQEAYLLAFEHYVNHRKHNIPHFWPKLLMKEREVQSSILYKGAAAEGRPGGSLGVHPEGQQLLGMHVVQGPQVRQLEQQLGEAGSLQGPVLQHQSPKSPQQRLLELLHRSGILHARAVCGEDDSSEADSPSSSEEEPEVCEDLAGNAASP
Chain of Peroxisome proliferator-activated receptor gamma (Homo sapiens) (P37231 whole entry, looked up, the tested form may be a part): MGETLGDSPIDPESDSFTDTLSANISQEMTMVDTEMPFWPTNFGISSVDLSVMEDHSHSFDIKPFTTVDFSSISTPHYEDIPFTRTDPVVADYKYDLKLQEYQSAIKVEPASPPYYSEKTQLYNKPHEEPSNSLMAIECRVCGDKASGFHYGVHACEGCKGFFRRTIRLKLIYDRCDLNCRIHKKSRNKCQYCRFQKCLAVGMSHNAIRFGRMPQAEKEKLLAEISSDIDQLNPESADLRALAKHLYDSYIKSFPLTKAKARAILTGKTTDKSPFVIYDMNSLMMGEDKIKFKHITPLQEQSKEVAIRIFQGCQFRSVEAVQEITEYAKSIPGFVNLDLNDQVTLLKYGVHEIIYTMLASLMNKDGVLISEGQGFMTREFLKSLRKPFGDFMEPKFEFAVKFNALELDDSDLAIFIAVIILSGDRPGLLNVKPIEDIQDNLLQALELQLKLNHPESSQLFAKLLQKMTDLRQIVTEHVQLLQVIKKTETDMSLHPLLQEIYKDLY
Chain of Retinoic acid receptor RXR-alpha (Homo sapiens) (P19793 whole entry, looked up, the tested form may be a part): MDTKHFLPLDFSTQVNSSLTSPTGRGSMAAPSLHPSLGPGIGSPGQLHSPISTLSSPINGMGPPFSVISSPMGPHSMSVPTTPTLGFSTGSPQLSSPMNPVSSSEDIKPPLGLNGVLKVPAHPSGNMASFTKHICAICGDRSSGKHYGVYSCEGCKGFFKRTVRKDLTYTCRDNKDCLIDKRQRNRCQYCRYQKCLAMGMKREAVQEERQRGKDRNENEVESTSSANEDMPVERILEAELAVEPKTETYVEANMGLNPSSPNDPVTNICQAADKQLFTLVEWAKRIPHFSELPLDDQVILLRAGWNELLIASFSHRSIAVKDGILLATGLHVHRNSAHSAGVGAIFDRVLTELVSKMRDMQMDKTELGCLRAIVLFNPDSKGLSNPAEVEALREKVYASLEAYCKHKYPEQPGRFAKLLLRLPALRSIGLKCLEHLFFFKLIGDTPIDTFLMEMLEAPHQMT

SMILES: C#C[C@]1(O)CC[C@H]2[C@@H]3CCc4cc(OC)ccc4[C@H]3CC[C@@]21C
- AC50 [1]: 2.22 µM (active)
- outcome [2]: inactive
- outcome [3]: inactive
- AC50 [4]: 31.1 µM (active)
- outcome [5]: inactive
- AC50 [6]: 4.66 µM (active)
- outcome [7]: inactive
- outcome [8]: inactive
- outcome [9]: inactive
- outcome [10]: inactive
- AC50 [11]: 0.998 µM (active)
- outcome [12]: inactive
- outcome [13]: inactive
- AC50 [14]: 31.2 µM (active)
- AC50 [15]: 3.97 µM (active)

SMILES: FC(F)(Br)C(F)(F)C(F)(F)C(F)(F)C(F)(F)C(F)(F)Br
- outcome [1]: inactive
- outcome [2]: inactive
- outcome [4]: inactive
- outcome [5]: inactive
- outcome [6]: inactive
- outcome [8]: inactive
- outcome [16]: inactive
- outcome [10]: inactive
- outcome [11]: inactive
- outcome [12]: inactive
- outcome [13]: inactive
- outcome [14]: inactive
- outcome [15]: inactive

SMILES: O=C(O)C(F)(F)C(F)(F)C(F)(F)F
- outcome [1]: inactive
- outcome [17]: inactive
- outcome [2]: inactive
- outcome [4]: inactive
- outcome [5]: inactive
- outcome [6]: inactive
- outcome [18]: inactive
- outcome [19]: inactive
- outcome [9]: inactive
- outcome [10]: inactive
- outcome [11]: inactive
- outcome [12]: inactive
- outcome [13]: inactive
- outcome [14]: inactive
- outcome [15]: inactive

SMILES: NC(=O)C(F)(F)C(F)(F)C(F)(F)C(F)(F)F
- outcome [1]: inactive
- outcome [2]: inactive
- outcome [3]: inactive
- outcome [4]: inactive
- outcome [5]: inactive
- outcome [6]: inactive
- outcome [18]: inactive
- outcome [10]: inactive
- outcome [11]: inactive
- outcome [12]: inactive
- outcome [13]: inactive
- outcome [14]: inactive
- outcome [15]: inactive

SMILES: CC(C)(C)C(=O)CC(=O)C(F)(F)C(F)(F)C(F)(F)F
- outcome [1]: inactive
- outcome [2]: inactive
- outcome [3]: inactive
- AC50 [4]: 43.3 µM (active) and 44.3 µM (active)
- outcome [5]: inactive
- outcome [6]: inactive
- outcome [7]: inactive
- outcome [18]: inactive
- outcome [19]: inactive
- outcome [10]: inactive
- outcome [11]: inactive
- outcome [12]: inactive
- outcome [13]: inactive
- AC50 [14]: 30 µM (active)
- outcome [14]: inactive
- outcome [15]: inactive

SMILES: C=C(C)C(=O)OCC(F)(F)C(F)(F)C(F)(F)F
- outcome [1]: inactive
- outcome [2]: inactive
- outcome [3]: inactive
- outcome [4]: inactive
- outcome [5]: inactive
- outcome [6]: inactive
- outcome [16]: inactive
- outcome [10]: inactive
- outcome [11]: inactive
- outcome [12]: inactive
- outcome [13]: inactive
- outcome [14]: inactive
- outcome [15]: inactive

SMILES: FC(F)(F)C(F)(F)C(F)(F)C(F)(F)C(F)(F)C(F)(F)CC1CO1 (centres undefined)
- outcome [1]: inactive
- outcome [2]: inactive
- outcome [3]: inactive
- outcome [4]: inactive
- outcome [5]: inactive
- outcome [6]: inactive
- outcome [7]: inactive
- outcome [18]: inactive
- outcome [19]: inactive
- outcome [9]: inactive
- outcome [10]: inactive
- outcome [11]: inactive
- outcome [12]: inactive
- outcome [13]: inactive
- outcome [14]: inactive
- outcome [15]: inactive

SMILES: CCCCNc1ccccc1
- outcome [1]: inactive
- outcome [2]: inactive
- outcome [4]: inactive
- outcome [5]: inactive
- outcome [6]: inactive
- outcome [18]: inactive
- outcome [9]: inactive
- outcome [10]: inactive
- outcome [11]: inactive
- outcome [12]: inactive
- outcome [13]: inactive
- outcome [14]: inactive
- outcome [15]: inactive
